Source: PubChem BioAssay AID504652 (National Center for Advancing Translational Sciences (NCATS), 2011)
The campaign covered roughly 360,000 compounds. About 11,000 (3.1%) were called active. This excerpt belongs to a sample that is enriched for actives. Unmarked numbers belong to inactive results. Rule as the data show it: active = activity change below about -30%; inactive = the rest.

Target: D(1A) dopamine receptor (Homo sapiens) (UniProt P21728)
Assay: Antagonist of Human D 1 Dopamine Receptor: qHTS
Conditions: HEK293 TREx D1 cells, calcium flux, dopamine EC80; at 10 µM; active compounds read low
How it was run: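 Kinetic fluorescence of a calcium dye serves as the read-out. D1-expressing Hek293 Trex cells, induced overnight at 30 C, are exposed to compound for 180 s before an EC80 dopamine addition, then read 180 s further.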
% is scaled to controls: 0 for no effect and ±100 for the full control effect.

D(1A) dopamine receptor (Homo sapiens), sequence (P21728 whole entry, looked up): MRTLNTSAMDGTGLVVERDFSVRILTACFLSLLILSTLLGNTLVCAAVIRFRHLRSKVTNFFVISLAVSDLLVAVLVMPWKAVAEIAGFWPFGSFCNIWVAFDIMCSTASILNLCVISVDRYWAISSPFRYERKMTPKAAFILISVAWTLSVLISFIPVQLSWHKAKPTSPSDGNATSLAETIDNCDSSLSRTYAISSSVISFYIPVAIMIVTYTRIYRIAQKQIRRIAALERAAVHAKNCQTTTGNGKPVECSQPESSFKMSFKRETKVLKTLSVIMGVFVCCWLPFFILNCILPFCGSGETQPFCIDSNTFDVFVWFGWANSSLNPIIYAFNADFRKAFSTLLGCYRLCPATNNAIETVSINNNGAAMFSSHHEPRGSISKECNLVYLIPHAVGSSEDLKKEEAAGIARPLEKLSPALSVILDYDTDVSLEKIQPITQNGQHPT

SMILES | activity change, negative = inhibition
Cc1ccc(NC(=O)Cn2c(=O)n(-c3ccccc3)c(=O)c3c4c(sc32)CCCC4)cc1 | -4.05%
COc1cc(C(=S)N2CCOCC2)cc(OC)c1OC(=O)c1cc([N+](=O)[O-])cc([N+](=O)[O-])c1 | -2.9%
Oc1c(Cl)cc(Cl)c(Cl)c1Cc1c(O)c(Cl)cc(Cl)c1Cl | -41.7% (active)
Cc1ccc(N(CC(=O)NCc2ccc(Cl)cc2)S(=O)(=O)N(C)C)cc1 | 27%
CCc1ccccc1N(C)C(=O)C1CCCN(c2ncnc3onc(-c4ccc(F)cc4)c23)C1 (centres undefined) | -2.86%
Cc1ccc(S(=O)(=O)N2CCCC(C(=O)N3CCN(C)CC3)C2)cc1 (centres undefined) | 10.2%
Cc1ccccc1-n1c(=O)c2ccccc2n(Cc2ccc(F)cc2)c1=O | 8.59%
Cc1ccc(OCCSc2nc(-c3cccs3)nc3cc(=O)[nH]n23)cc1Cl | -20.2%
Cc1ccccc1NC(=O)Cc1nc(COC(=O)c2ccc(C(F)(F)F)cc2)cs1 | -34.6% (active)
Cc1nn(CCOc2ccccc2)c(=O)n1-c1ccccc1F | -11.9%
COc1cccc(C(O)Cc2nc3ccccc3n2C)c1OC (centres undefined) | 5.85%
COc1ccccc1N1CCN(Cc2cc(OC)c3c(c2)OCO3)CC1 | -0.813%
O=C(NCCc1ccc(Cl)cc1)c1cccc(N2CCCC2=O)c1 | -8.26%
O=C1CC(c2cccc(Cl)c2)CC(O)=C1C=Nc1ccccc1 (centres undefined) | -3.8%
CCOc1cc(/C=N/O)ccc1OCc1ccccc1F | 0.806%
COC(=O)c1ccc(-c2noc(CN(Cc3ccccn3)CC3CCCO3)n2)cc1 (centres undefined) | -16.4%
Cc1ccsc1CN(C(=O)c1oc2ccc(Br)cc2c1C)C1CCS(=O)(=O)C1 (centres undefined) | -12.9%
Cc1ccc2[nH]c3c(=O)n(CC(=O)NC(C)C)ncc3c2c1 | 5.41%
COC(=O)c1scc(-c2ccc(C)cc2)c1S(=O)(=O)Nc1cc(Cl)c(OC)cc1OC | 10.2%
O=C(NC1CCN(Cc2ccccc2)CC1)c1ccc(Cn2c(=O)c3ccccc3n(Cc3cccc(F)c3)c2=O)cc1 | 2.59%
CCN(Cc1ccncc1)C(=O)c1cccc(S(=O)(=O)N2CCOCC2)c1 | -44.2% (active)
Cc1ccc(C(=O)OCC(=O)NCc2cc(C)c(O)c(C)c2)cc1S(=O)(=O)N1CCCCC1 | -93.9% (active)

SMILES | activity change, negative = inhibition
Cc1ccc(C(=O)Nc2nc(N)n(-c3ccccc3)n2)cc1 | -1.57%
CCc1ccc(C(=O)N2CCN(S(=O)(=O)c3sc(C(=O)O)c(C)c3C(=O)O)CC2)cc1 | -68.6% (active)
Cc1cccc(NC(=O)Cn2nc(-c3ccc(Cl)cc3)c3ccccc3c2=O)c1 | 6.9%
CC(=O)c1ccc(NC(=O)CSc2nc(-c3ccccc3F)nc3c2c(=O)n(C)c(=O)n3C)cc1 | -0.158%
COc1ccccc1NC(=O)CCN1CCN(c2ccc(Cl)cc2)CC1 | -41% (active)
CCOc1ccc(N2CC(c3nc4ccccc4n3CCOc3ccc(OC)cc3)CC2=O)cc1 (centres undefined) | -7.94%
COC(=O)c1ccccc1NC(=O)Cn1c(=O)cc(C)c2c(C)nn(-c3cccc(Cl)c3C)c21 | 11.3%
Cc1ccc(CCNC(=O)c2ccc3c(c2)nc2n3CCC(C)C2)cc1 (centres undefined) | -13.4%
CCOc1ccccc1NC(=O)CCn1cnnn1 | -17.8%
CCc1cc2c(cc3c(=O)n(CC(=O)N4CCN(c5cc(Cl)ccc5C)CC4)nc(CC)n32)s1 | -29.5%
CCn1cc(C(=O)NCCc2ccccc2)c(=O)c2cc(S(=O)(=O)N3CCCCCC3)ccc21 | -7.94%
O=C(CSc1nc(-c2cccc(F)c2)[nH]c1-c1ccccc1)Nc1ccc2c(c1)OCO2 | -4.86%
CCCCOc1ccc(CSC(=N)N)cc1[N+](=O)[O-] | 25.1%
COc1ccc(NC(=O)COCc2cc(-c3ccco3)on2)cc1 | 8.36%
CCc1nnc(SCc2nc(-c3cccc(C)c3)oc2C)c2cc3sc(C)cc3n12 | 8.82%
O=C(NCc1ccco1)/C(=C/c1cccc([N+](=O)[O-])c1)NC(=O)c1ccco1 | -9.94%
CCCCOc1ccc(CNC(=O)c2ccc3c(c2)N(C)C(=O)C2CCCCN32)cc1 (centres undefined) | 20.7%
CCN(CC)S(=O)(=O)c1ccc2c(c1)nc(CN(C)C(=O)Nc1ccc(Cl)cc1)n2C | -30.4% (active)
NS(=O)(=O)c1ccc(NC(=O)COC(=O)c2c3c(nc4ccccc24)/C(=C\c2ccc4c(c2)OCO4)CCC3)cc1 | -45.1% (active)
CCOC(=O)C1=C(CSc2nccn2C)NC(=O)NC1c1ccc(OC)cc1 (centres undefined) | -35% (active)
COc1ccc(N2CCN(CCNC(=O)c3nnc(Cc4c(F)cccc4Cl)o3)CC2)cc1 | 5.46%
CCC(=O)N1CCc2cc(CNC(=O)Nc3ccccc3Cl)ccc21 | 8.55%
